Results: the supplement of paper PMC11732987, “Enantioselective OTUD7B fragment discovery through chemoproteomics screening and high-throughput optimisation” (Communications Chemistry, 2025)
A number with no mark means an inactive call.

Tests used:
Assay in all cases: log2 ratio of Biotin-Ahx-Ub-VS probe labelling (compound/DMSO); higher = less target engagement, active = hit call of the paper (q ≤ 0.05, log2 ratio ≤ -1)
Conditions in all cases: treatment time: 3 h
[1] = compound: CN(Cc1cccc(Br)c1)C(=O)CCl
Procedure, shortened: (§1)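 HEK293T lysate (495 µg per sample, in Tris/CHAPS/IGEPAL buffer with protease inhibitors) was treated in triplicate with compound at 50 or 200 µM or with DMSO for 3 h. It was then treated with Biotin-Ahx-Ub-VS (0.5 µM final) for 1 h. Labelled DUBs were NeutrAvidin-enriched, digested with LysC and trypsin, and run by diaPASEF LC-MS/MS. Median-normalised label-free quantities gave average log2 ratios compound/DMSO by unpaired t-test, using proteins with ≥2 unique peptides.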

[2] = compound: CN(Cc1cccc(OCc2ccccc2C)c1)C(=O)CCl
Procedure, shortened: as §1

[3] = compound: CN(Cc1ccccc1)C(=O)CCl
Procedure, shortened: as §1

[4] = compound: COc1ccc(CN(C)C(=O)CCl)cc1
Procedure, shortened: as §1

[5] = compound: COc1cccc(CN(CCCc2ccccc2)C(=O)CCl)c1
Procedure, shortened: as §1

[6] = compound: ClCC(=O)N1CCc2cc(Cl)c(Cl)cc2C1
Procedure, shortened: as §1

[7] = compound: ClCC(=O)N1CCc2nc(ncc2C1)-c1ccccc1
Procedure, shortened: as §1

[8] = compound: ClCC(=O)N1CCc2nocc2C1
Procedure, shortened: as §1

[9] = compound: ClCC(=O)N1CCc2scc(Br)c2C1
Procedure, shortened: as §1

[10] = compound: ClCC(=O)NC(C1CCCC1)c1cccs1
Procedure, shortened: as §1

[11] = compound: ClCC(=O)NC1CCCc2ccccc12
Procedure, shortened: as §1

[12] = compound: ClCC(=O)NC1CCOc2ccc(Cl)cc12
Procedure, shortened: as §1

[13] = compound: ClCC(=O)NC1CCSc2ccccc12
Procedure, shortened: as §1

[14] = compound: ClCC(=O)N[C@H]1CCCc2ccccc12
Procedure, shortened: as §1

[15] = compound: Fc1ccc(N2CCN(c3nc4c(CN(C(CCl)=O)CC4)cn3)CC2)cc1.Cl.Cl
Procedure, shortened: as §1

Sequence of UniProt P09936 (P09936 whole entry, looked up): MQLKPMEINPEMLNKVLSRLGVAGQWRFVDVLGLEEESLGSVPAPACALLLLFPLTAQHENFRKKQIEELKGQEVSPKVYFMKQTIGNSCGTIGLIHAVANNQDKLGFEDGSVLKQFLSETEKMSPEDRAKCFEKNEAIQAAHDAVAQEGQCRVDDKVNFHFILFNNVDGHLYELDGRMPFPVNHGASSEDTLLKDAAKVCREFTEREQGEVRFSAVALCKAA
Sequence of UniProt O94966 (O94966 whole entry): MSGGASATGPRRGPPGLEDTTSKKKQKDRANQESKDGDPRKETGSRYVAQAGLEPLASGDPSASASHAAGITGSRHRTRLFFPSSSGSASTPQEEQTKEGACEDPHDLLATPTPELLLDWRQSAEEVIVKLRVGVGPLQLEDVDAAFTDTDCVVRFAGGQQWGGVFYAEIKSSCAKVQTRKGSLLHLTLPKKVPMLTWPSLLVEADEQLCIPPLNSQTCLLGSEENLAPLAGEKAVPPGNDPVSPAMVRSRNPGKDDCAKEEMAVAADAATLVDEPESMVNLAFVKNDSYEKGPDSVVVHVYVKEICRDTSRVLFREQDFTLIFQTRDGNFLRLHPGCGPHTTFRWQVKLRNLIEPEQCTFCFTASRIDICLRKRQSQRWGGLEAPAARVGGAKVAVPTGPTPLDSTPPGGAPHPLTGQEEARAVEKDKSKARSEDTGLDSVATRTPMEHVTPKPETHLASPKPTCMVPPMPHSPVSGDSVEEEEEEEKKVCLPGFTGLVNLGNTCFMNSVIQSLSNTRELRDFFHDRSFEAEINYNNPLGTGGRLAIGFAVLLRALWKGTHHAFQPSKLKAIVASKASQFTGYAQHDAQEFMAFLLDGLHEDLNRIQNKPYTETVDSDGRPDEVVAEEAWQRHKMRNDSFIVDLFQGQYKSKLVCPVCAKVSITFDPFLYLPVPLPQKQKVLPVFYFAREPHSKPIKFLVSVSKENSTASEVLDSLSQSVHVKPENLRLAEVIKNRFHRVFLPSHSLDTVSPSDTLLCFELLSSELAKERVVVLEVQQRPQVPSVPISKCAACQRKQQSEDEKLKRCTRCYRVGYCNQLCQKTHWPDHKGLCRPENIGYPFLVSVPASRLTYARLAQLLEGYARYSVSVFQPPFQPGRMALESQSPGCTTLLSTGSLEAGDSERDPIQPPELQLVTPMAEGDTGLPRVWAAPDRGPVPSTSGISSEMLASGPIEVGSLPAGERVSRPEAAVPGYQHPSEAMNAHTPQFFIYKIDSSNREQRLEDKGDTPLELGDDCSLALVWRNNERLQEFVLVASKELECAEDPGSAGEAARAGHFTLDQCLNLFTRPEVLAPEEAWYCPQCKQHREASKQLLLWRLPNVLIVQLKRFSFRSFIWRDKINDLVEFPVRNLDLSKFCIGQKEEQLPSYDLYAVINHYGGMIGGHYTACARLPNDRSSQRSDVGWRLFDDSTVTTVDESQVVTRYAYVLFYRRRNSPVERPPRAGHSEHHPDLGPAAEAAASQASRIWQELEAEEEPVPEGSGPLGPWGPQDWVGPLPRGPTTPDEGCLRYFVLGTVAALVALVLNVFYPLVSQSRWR
Sequence of UniProt P45974 (P45974 whole entry): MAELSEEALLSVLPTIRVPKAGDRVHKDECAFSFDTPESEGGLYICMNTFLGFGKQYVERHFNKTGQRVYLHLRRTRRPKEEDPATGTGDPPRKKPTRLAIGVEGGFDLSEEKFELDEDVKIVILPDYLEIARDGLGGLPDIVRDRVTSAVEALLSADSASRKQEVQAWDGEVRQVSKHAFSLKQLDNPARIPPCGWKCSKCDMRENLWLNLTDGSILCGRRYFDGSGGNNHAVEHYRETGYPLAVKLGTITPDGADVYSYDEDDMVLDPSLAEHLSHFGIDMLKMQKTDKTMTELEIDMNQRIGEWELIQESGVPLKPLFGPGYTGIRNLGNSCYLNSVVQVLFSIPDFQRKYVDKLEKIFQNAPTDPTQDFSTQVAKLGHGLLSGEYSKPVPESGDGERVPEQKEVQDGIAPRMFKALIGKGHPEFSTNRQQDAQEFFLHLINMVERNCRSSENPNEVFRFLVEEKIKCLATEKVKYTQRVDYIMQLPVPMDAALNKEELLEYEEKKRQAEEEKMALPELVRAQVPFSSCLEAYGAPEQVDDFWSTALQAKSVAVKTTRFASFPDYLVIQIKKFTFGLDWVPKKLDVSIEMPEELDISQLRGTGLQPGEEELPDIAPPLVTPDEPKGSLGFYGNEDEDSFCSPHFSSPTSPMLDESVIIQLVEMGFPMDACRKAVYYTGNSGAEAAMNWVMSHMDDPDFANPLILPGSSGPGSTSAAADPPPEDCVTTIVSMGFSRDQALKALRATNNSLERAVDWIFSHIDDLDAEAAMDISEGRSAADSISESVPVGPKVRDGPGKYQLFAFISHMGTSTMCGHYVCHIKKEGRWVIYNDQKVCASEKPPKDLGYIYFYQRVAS
Sequence of UniProt P40818 (P40818 whole entry): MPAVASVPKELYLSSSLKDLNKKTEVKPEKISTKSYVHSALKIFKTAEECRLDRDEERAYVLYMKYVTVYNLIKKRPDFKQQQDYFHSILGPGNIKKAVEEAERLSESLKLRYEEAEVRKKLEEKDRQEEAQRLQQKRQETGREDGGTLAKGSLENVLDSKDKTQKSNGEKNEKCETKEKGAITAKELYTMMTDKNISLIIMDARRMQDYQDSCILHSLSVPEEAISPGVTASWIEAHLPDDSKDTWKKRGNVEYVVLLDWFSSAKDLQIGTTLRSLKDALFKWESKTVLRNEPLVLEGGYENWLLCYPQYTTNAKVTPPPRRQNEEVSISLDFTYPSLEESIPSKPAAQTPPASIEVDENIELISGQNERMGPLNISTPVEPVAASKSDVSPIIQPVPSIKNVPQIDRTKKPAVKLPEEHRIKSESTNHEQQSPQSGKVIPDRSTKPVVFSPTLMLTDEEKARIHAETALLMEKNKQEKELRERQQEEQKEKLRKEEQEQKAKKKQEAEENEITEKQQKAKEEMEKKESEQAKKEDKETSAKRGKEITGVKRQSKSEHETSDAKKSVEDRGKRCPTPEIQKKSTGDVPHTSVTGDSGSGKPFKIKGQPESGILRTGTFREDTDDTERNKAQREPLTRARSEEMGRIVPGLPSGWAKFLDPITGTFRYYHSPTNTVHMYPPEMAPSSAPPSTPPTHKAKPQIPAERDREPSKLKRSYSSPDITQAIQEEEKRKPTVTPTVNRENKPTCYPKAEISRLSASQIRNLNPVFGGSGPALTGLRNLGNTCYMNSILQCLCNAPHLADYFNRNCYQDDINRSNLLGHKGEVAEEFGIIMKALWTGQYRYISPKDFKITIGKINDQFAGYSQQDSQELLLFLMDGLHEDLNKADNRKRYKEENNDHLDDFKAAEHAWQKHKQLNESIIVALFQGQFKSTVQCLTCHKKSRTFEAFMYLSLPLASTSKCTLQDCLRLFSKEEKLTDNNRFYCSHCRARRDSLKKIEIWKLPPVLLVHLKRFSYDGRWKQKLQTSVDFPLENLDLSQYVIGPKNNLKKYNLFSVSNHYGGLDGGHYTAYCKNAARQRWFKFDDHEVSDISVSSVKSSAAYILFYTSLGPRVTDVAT
Sequence of UniProt Q9H9J4 (Q9H9J4 whole entry): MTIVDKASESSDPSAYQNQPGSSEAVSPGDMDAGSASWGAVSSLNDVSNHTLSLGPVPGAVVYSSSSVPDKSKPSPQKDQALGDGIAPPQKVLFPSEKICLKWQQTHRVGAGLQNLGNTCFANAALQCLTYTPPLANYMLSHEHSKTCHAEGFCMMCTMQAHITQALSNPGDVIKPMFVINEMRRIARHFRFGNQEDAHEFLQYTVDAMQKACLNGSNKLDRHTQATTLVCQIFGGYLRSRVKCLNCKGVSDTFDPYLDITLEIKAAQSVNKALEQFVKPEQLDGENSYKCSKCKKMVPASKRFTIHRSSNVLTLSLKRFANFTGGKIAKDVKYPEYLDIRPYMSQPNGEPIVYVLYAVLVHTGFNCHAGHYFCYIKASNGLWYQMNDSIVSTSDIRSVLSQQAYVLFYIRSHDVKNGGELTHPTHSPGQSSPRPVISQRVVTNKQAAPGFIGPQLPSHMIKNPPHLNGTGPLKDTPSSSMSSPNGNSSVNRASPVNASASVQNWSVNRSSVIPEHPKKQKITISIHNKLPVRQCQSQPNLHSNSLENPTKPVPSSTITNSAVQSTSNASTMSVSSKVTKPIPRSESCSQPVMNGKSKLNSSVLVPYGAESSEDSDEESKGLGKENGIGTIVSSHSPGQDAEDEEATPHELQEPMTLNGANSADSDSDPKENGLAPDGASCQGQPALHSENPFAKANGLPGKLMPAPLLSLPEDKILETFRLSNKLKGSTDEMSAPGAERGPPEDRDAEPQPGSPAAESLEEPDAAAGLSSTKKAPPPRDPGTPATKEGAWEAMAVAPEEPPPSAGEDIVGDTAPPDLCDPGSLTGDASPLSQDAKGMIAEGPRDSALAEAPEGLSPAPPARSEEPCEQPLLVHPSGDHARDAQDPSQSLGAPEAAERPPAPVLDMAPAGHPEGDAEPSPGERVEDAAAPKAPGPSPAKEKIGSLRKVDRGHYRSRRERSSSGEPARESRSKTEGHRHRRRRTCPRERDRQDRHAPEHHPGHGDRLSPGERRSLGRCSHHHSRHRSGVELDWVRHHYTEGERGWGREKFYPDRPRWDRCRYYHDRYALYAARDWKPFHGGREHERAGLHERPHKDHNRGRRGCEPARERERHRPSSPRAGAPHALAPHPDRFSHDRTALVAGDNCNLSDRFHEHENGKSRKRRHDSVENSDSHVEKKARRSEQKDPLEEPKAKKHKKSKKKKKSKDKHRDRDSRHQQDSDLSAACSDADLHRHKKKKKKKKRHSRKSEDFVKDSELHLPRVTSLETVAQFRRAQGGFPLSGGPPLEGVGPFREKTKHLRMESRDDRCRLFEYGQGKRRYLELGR

Target | log2 ratio of Biotin-Ahx-Ub-VS probe labelling ([1]; compound concentration: 50uM) | log2 ratio of Biotin-Ahx-Ub-VS probe labelling ([1]; compound concentration: 200uM) | log2 ratio of Biotin-Ahx-Ub-VS probe labelling ([2]; compound concentration: 50uM) | log2 ratio of Biotin-Ahx-Ub-VS probe labelling ([2]; compound concentration: 200uM) | log2 ratio of Biotin-Ahx-Ub-VS probe labelling ([3]; compound concentration: 50uM) | log2 ratio of Biotin-Ahx-Ub-VS probe labelling ([3]; compound concentration: 200uM) | log2 ratio of Biotin-Ahx-Ub-VS probe labelling ([4]; compound concentration: 50uM) | log2 ratio of Biotin-Ahx-Ub-VS probe labelling ([4]; compound concentration: 200uM) | log2 ratio of Biotin-Ahx-Ub-VS probe labelling ([5]; compound concentration: 50uM) | log2 ratio of Biotin-Ahx-Ub-VS probe labelling ([5]; compound concentration: 200uM) | log2 ratio of Biotin-Ahx-Ub-VS probe labelling ([6]; compound concentration: 50uM) | log2 ratio of Biotin-Ahx-Ub-VS probe labelling ([6]; compound concentration: 200uM) | log2 ratio of Biotin-Ahx-Ub-VS probe labelling ([7]; compound concentration: 50uM) | log2 ratio of Biotin-Ahx-Ub-VS probe labelling ([7]; compound concentration: 200uM) | log2 ratio of Biotin-Ahx-Ub-VS probe labelling ([8]; compound concentration: 50uM) | log2 ratio of Biotin-Ahx-Ub-VS probe labelling ([8]; compound concentration: 200uM) | log2 ratio of Biotin-Ahx-Ub-VS probe labelling ([9]; compound concentration: 50uM) | log2 ratio of Biotin-Ahx-Ub-VS probe labelling ([9]; compound concentration: 200uM) | log2 ratio of Biotin-Ahx-Ub-VS probe labelling ([10]; compound concentration: 50uM) | log2 ratio of Biotin-Ahx-Ub-VS probe labelling ([10]; compound concentration: 200uM) | log2 ratio of Biotin-Ahx-Ub-VS probe labelling ([11]; compound concentration: 50uM) | log2 ratio of Biotin-Ahx-Ub-VS probe labelling ([11]; compound concentration: 200uM) | log2 ratio of Biotin-Ahx-Ub-VS probe labelling ([12]; compound concentration: 50uM) | log2 ratio of Biotin-Ahx-Ub-VS probe labelling ([12]; compound concentration: 200uM) | log2 ratio of Biotin-Ahx-Ub-VS probe labelling ([13]; compound concentration: 50uM) | log2 ratio of Biotin-Ahx-Ub-VS probe labelling ([13]; compound concentration: 200uM) | log2 ratio of Biotin-Ahx-Ub-VS probe labelling ([14]; compound concentration: 50uM) | log2 ratio of Biotin-Ahx-Ub-VS probe labelling ([14]; compound concentration: 200uM) | log2 ratio of Biotin-Ahx-Ub-VS probe labelling ([15]; compound concentration: 50uM) | log2 ratio of Biotin-Ahx-Ub-VS probe labelling ([15]; compound concentration: 200uM)
USP19 (UniProt O94966) | -0.419 | -1.2 (active) | -1 (active) | -1.76 (active) | -0.372 | -0.827 | -0.301 | -0.572 | -0.64 | -1.37 (active) | -0.948 | -3.11 (active) | -0.512 | -2.01 (active) | -0.407 | -1.17 (active) | -0.747 | -2.35 (active) | -0.0897 | -0.299 | -0.205 | -0.219 | -0.252 | -0.38 | -0.00658 | -0.393 | -0.0565 | -0.411 | -1.25 (active) | -3.86 (active)
EIF3H (UniProt O15372) | -0.0499 | -0.495 | -0.0626 | -0.0695 | -0.0247 | -0.0426 | -0.128 | 0.0275 | 0.0566 | 0.0114 | -0.344 | 0.309 | -0.162 | 0.025 | 0.0895 | -0.349 | -0.0247 | 0.0406 | -0.136 | 0.0107 | -0.0316 | -0.379 | -0.141 | -0.0932 | -0.0985 | -0.00068 | -0.109 | 0.0728 | 0.0328 | -0.126
USP5 (UniProt P45974) | 0.304 | 0.538 | -0.113 | -0.0873 | -0.0827 | -0.00169 | -0.0203 | 0.204 | 0.212 | 0.11 | 0.412 | -0.121 | 0.389 | 0.254 | 0.00846 | 0.00188 | 0.214 | 0.0804 | 0.00222 | -0.112 | 0.0451 | 0.134 | 0.0362 | -0.0604 | 0.236 | -0.0467 | 0.0744 | -0.095 | 0.22 | -0.287
USP39 (UniProt Q53GS9) | 0.105 | -0.535 | -0.137 | 0.0162 | -0.0746 | 0.0651 | 0.011 | -0.086 | 0.17 | 0.063 | 0.017 | -0.298 | 0.044 | 0.117 | -0.102 | -0.0827 | -0.0611 | -0.272 | 0.165 | 0.014 | -0.167 | -0.109 | -0.269 | -0.2 | -0.0242 | -0.138 | 0.0198 | -0.0406 | 0.0915 | -0.109
VCPIP1 (UniProt Q96JH7) | -0.446 | -0.887 | -0.755 | -1.2 (active) | -0.563 | -0.709 | -0.548 | -0.854 | -0.299 | -1.11 (active) | -0.374 | -0.407 | -0.105 | -0.284 | -0.319 | -0.484 | -0.213 | -0.677 | -0.515 | -0.426 | -0.592 | -1.1 (active) | -0.668 | -0.836 | -0.427 | -1.2 (active) | -0.287 | -0.962 | -0.145 | -0.737
MINDY4 (UniProt Q4G0A6) | 0.681 | -1.19 (active) | 0.702 | 0.585 | 0.106 | -0.273 | 0.675 | 0.712 | 0.722 | 0.797 | 0.706 | 0.819 | 0.669 | 0.652 | 0.0993 | 0.614 | 0.589 | 0.525 | 0.738 | 0.487 | 0.639 | -0.0583 | -0.0698 | 0.0712 | 0.832 | -0.691 | 0.216 | 0.204 | 0.258 | 0.516
ATXN3 (UniProt P54252) | -0.252 | -0.624 | -0.719 | -1.1 (active) | -0.361 | -0.872 | -0.229 | -0.842 | -0.391 | -0.729 | -0.915 | -2.63 (active) | -0.221 | -1.26 (active) | -0.325 | -1.08 (active) | -0.485 | -1.78 (active) | 0.0786 | -0.141 | -0.0534 | -0.164 | -0.0955 | -0.25 | 0.24 | -0.293 | -0.316 | -0.596 | -0.648 | -2.72 (active)
UCHL1 (UniProt P09936) | -0.0723 | 0.424 | -0.437 | -0.268 | -0.373 | -0.192 | -0.293 | 0.0271 | 0.0165 | 0.0676 | 0.153 | -0.0523 | 0.109 | -0.0372 | -0.379 | -0.3 | -0.0189 | -0.0895 | -0.0993 | -0.00199 | -0.0609 | 0.151 | -0.516 | -0.228 | 0.0655 | -0.146 | -0.0596 | -0.223 | 0.0885 | -0.474
PRPF8 (UniProt Q6P2Q9) | -0.00418 | 0.0824 | -0.075 | 0.0126 | -0.0842 | 0.108 | 0.0375 | 0.065 | 0.00751 | 0.0603 | 0.0965 | 0.0914 | 0.046 | 0.0608 | -0.0702 | 0.00362 | -0.00317 | 0.0413 | 0.122 | -0.028 | -0.0294 | -0.0682 | -0.217 | -0.0207 | 0.0298 | -0.0215 | 0.0787 | -0.0553 | -0.0417 | -0.137
USP8 (UniProt P40818) | -0.123 | -0.132 | -0.488 | -0.321 | -0.346 | -0.338 | -0.306 | -0.187 | -0.167 | -0.253 | 0.0209 | -0.351 | -0.00835 | -0.371 | -0.247 | -0.347 | -0.126 | -0.311 | -0.0892 | -0.0187 | -0.193 | -0.0275 | -0.286 | -0.268 | 0.0453 | -0.166 | -0.0844 | -0.245 | -0.136 | -0.61
PSMD7 (UniProt P51665) | -1.92 | 0.377 | 0.204 | -0.694 | 0.305 | 1.21 | -0.346 | 2.6 | 0.459 | 0.335 | -1.17 | 0.126 | -0.153 | 0.514 | 0.812 | 0.83 | 0.689 | 0.149 | 0.0697 | 0.463 | -5.4 | -0.933 | -1.46 | 0.606 | 0.408 | 0.0589 | 1.77 | 0.0535 | -0.177 | -1.73
USP42 (UniProt Q9H9J4) | 0.0496 | 0.397 | 0.101 | 0.171 | -0.0195 | 0.165 | -0.0749 | 0.205 | 0.0537 | 0.284 | 0.0405 | 0.669 | -0.0528 | 0.104 | 0.0476 | 0.187 | 0.182 | 0.44 | -0.428 | 0.159 | 0.113 | 0.286 | -0.00469 | 0.132 | 0.137 | 0.26 | -0.0967 | 0.0714 | -0.0766 | 0.241
